Results filed as inconclusive are left out. Calls of active or inactive are those of the source. Calls follow the shape of the dose curve; as a rule, active = well fitted cell-killing curve with a large enough effect in the repeat runs; inconclusive = weak or mixed curves; inactive = flat fitted curve, though single readings scatter.
Test: qHTS assay to identify small molecule antagonists of the estrogen related receptor (ERR) signaling pathway - cell viability counter screen (AID 1224818)
Conditions: ERR reporter cell line viability counter screen; series mostly up to 46.1 µM
Source text: National Center for Advancing Translational Sciences [NCATS]
NIH Chemical Genomics Center [NCGC]
U.S. Environmental Protection Agency [EPA]
National Institutes of Environmental Health Sciences [NIEHS]
National Toxicology Program [NTP]
U.S. Food and Drug Administration [FDA]
Estrogen related receptors (ERRs), the first orphan nuclear receptors discovered, play an important role in the control of cellular energy metabolism. ERRs are required for high-energy production in response to the environmental challenges. ERR-alpha was also identified as an adverse marker for breast cancer progression; ERR-alpha-positive tumors have a poor prognosis. To screen and to identify environmental compounds that perturb the ERR signaling pathways could provide valuable information for potential therapeutic or preventive measures in the treatment of metabolic disease. To differentiate true ERR antagonists or agonist from cytotoxic substances, the assay is multiplexed with cell viability assay.
Tox21 Assay Protocol Summary:
The ERR cells were dispensed at 2,000 cells/5 ul/well in 1536-well white plates using a Multidrop dispenser. After the assay plates were incubated at a 37 C/5% CO2 incubator for 6 hours, 23 nL of compounds dissolved in DMSO, positive and negative controls or DMSO only was transferred to the assay plate by a pin tool. The plates were incubated at 37 C for 17.5 hours. 1 ul/well of CellTiter-Fluor reagent was added into the assay plates using a Flying Reagent Dispenser. After 30 min incubation at 37 C/5% CO2, the fluorescence intensity in the plates was measured using a ViewLux plate reader.

Row | Compound | outcome
1 | FC(F)(F)c1ccccc1-n1ccnc1 | inactive
2 | Cc1cccc(C)c1OCC(C)N (centres undefined) | inactive
3 | CCN(CC)CC(=O)Nc1c(C)cccc1C | inactive
4 | Cc1cc(C(C)(C)C)c(O)c(C)c1CC1=NCCN1 | inactive
5 | CN(CCOc1ccc(NS(C)(=O)=O)cc1)CCc1ccc(NS(C)(=O)=O)cc1 | inactive
6 | CC(=O)CCCCn1c(=O)c2c(ncn2C)n(C)c1=O | inactive
7 | CN1CCN(CC(=O)N2c3ccccc3C(=O)Nc3cccnc32)CC1 | inactive
8 | C[C@@H](O)[C@H]1C(=O)N2C(C(=O)O)=C(SCCN=CN)C[C@H]12 | inactive
9 | NC(CO)C(=O)NNCc1ccc(O)c(O)c1O (centres undefined) | inactive
10 | CCN1CCc2nc(N)oc2CC1 | inactive
11 | O=C(CCNNC(=O)c1ccncc1)NCc1ccccc1 | inactive
12 | CCCN1C[C@H](CSC)C[C@@H]2c3cccc4[nH]cc(c34)C[C@H]21 | inactive
13 | COc1ccc(C2CNC(=O)C2)cc1OC1CCCC1 (centres undefined) | inactive
14 | CNS(=O)(=O)CCc1ccc2[nH]cc(C3CCN(C)CC3)c2c1 | inactive
15 | Nc1nnc(-c2cccc(Cl)c2Cl)c(N)n1 | inactive
16 | COC(=O)[C@@H]1[C@H]2C[C@H]3c4[nH]c5ccccc5c4CCN3C[C@@H]2CC[C@@H]1O | inactive
17 | O=C(NCCN1CCOCC1)c1ccc(Cl)cc1 | inactive
18 | NCCS | inactive
19 | CCCCNc1ccc(C(=O)OCCN(C)C)cc1 | inactive
20 | CCOC(=O)c1ncn2c1CN(C)C(=O)c1cc(F)ccc1-2 | inactive
21 | CC(C)NCC(O)COc1ccc(COCCOC(C)C)cc1 (centres undefined) | inactive
22 | N[C@@H](COP(=O)(O)O)C(=O)O | inactive
23 | COCCOC(=O)C1=C(C)NC(C)=C(C(=O)OC(C)C)C1c1cccc([N+](=O)[O-])c1 (centres undefined) | inactive
24 | CC(C)NCC(O)COc1cccc2[nH]ccc12 (centres undefined) | inactive

Source: PubChem BioAssay (Tox21)
